Measurements from PubChem BioAssay.
Calls of active or inactive are those of the source.

Assays:
[1] = test system: Plasmodium falciparum Sir2 (PF13_0152, Sir2A); assay: pfSir2 binders on small-molecule microarrays, primary screen, biochemical, small-molecule microarray, 635 nm fluorescence (AID 1098); conditions: small-molecule microarray binding, fluorescence 635 nm; higher = more signal;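 also: score merges spot fluorescence intensity with its signal-to-noise ratio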
[2] = small-molecule microarray binders of probe aDKK1, primary screen, biochemical, biotinylated probe, 635/667 nm fluorescence (AID 1099); conditions: higher = more signal;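 also: score merges 667nm spot fluorescence with signal to noise across triplicate slides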
[3] = small-molecule microarray binders of probe aCHRDL2, primary screen, biochemical, biotinylated probe, 635/667 nm fluorescence (AID 1100); conditions: higher = more signal
[4] = splicing luciferase reporter signal modulators, primary screen, spliceosome inhibition project, cell-based, HEK293, splice +/- reporter (AID 1101); conditions: luminescence, 24 h, higher = more signal, called active from +8 up or from −8 down;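 also: HEK293 cells carrying a splicing-competent luciferase reporter gene; test concentration not given here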
[5] = target: Fibroblast growth factor 10 (Homo sapiens) (UniProt O15520); assay: FGF10 binders on small-molecule microarrays, primary screen, biochemical, small-molecule microarray, 635 nm fluorescence (AID 1102); conditions: FGF10 binding, fluorescence 635 nm, higher = more signal
Fibroblast growth factor 10 (Homo sapiens), sequence (O15520 whole entry, looked up): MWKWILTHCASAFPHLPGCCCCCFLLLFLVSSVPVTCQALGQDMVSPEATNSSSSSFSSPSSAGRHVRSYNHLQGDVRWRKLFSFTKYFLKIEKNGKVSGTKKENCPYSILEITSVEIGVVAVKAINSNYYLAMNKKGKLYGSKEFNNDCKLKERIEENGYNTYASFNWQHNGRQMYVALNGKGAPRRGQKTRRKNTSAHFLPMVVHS

[6] = test system: glycogen synthase kinase-3 (GSK3A per assay name; protocol says GSK3B); assay: GSK3 binders on small-molecule microarrays, primary screen, biochemical, small-molecule microarray, 635 nm fluorescence, GSK3A (AID 1103); conditions: small-molecule microarray binding, fluorescence 635 nm; higher = more signal; also: the record names both GSK3A and GSK3B
[7] = target: Epidermal growth factor receptor (Homo sapiens) (UniProt P00533); assay: EGFR binders on small-molecule microarrays, primary screen, biochemical, small-molecule microarray, 635 nm fluorescence (AID 1104); conditions: EGFR binding, higher = more signal;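 also: score merges 667 nm emission intensity with spot signal to noise over triplicate slides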
Epidermal growth factor receptor (Homo sapiens), sequence (P00533 whole entry, looked up): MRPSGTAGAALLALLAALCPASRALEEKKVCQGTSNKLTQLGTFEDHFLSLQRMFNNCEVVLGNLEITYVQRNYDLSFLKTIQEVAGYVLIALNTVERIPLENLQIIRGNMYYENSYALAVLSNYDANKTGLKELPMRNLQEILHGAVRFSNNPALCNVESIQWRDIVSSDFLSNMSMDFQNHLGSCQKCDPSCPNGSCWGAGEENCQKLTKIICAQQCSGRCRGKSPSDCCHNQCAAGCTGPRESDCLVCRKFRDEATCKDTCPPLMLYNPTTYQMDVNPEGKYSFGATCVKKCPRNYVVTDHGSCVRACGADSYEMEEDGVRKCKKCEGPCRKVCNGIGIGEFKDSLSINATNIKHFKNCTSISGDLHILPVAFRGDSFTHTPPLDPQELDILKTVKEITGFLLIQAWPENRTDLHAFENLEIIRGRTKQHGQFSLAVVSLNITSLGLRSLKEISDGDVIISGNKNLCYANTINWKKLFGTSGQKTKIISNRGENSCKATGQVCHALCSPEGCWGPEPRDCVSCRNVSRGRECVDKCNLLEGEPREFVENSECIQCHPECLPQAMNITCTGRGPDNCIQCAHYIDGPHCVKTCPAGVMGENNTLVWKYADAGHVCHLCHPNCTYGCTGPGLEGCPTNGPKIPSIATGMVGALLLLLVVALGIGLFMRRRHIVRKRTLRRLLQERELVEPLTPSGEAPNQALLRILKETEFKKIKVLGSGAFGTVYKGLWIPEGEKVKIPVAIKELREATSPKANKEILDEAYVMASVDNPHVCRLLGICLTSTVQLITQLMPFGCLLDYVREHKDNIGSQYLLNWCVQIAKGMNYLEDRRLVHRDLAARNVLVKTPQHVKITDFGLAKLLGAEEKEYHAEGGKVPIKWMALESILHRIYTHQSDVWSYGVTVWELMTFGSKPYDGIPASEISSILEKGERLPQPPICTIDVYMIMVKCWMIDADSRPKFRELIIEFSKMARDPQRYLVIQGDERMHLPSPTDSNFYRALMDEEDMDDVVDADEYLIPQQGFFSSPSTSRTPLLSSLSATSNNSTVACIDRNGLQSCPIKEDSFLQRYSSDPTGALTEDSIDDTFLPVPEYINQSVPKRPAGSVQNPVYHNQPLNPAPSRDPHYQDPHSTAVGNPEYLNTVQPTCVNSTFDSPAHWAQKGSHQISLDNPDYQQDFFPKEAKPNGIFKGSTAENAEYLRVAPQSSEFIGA

[8] = target: Follistatin-related protein 3 (Homo sapiens) (UniProt O95633); assay: FSTL3 binders on small-molecule microarrays, primary screen, biochemical, small-molecule microarray, 635 nm fluorescence (AID 1105); conditions: FSTL3 binding, higher = more signal;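 also: score merges emission near 667 nm and signal to noise per printed spot across three slides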
Follistatin-related protein 3 (Homo sapiens), sequence (O95633 whole entry, looked up): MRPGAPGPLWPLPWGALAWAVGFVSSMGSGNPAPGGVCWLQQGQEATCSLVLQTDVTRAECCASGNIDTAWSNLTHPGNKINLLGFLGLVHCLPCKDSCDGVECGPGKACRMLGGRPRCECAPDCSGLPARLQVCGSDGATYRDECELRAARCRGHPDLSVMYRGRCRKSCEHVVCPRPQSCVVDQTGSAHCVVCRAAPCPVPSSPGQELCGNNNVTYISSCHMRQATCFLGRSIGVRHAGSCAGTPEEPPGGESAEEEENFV

[9] = target: Dickkopf-related protein 1 (Homo sapiens) (UniProt O94907); assay: DKK1 binders on small-molecule microarrays, primary screen, biochemical, small-molecule microarray, 635 nm fluorescence scan (AID 1106); conditions: DKK1 binding, higher = more signal;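 also: score merges emission near 667 nm with signal to noise over three replicate slides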
Dickkopf-related protein 1 (Homo sapiens), sequence (O94907 whole entry, looked up): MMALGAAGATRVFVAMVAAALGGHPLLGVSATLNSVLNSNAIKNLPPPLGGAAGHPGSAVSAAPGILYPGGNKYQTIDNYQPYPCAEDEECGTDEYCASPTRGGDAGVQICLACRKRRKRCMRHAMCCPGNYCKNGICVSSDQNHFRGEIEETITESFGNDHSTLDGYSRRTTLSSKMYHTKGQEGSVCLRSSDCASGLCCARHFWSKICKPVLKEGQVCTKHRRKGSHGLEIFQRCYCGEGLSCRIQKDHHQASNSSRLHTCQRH

[10] = test system: Inhibin beta A chain (activin A); assay: INHBA (activin A) binders on microarrays, primary screen, biochemical, small-molecule microarray, 635 nm fluorescence scan (AID 1107); conditions: small-molecule microarray binding, higher = more signal;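 also: mouse activin A protein probed at 4.33 µg/mL on printed slides; score merges bound-protein fluorescence near 667 nm with spot signal-to-noise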
[11] = test system: Human papillomavirus type 1a protein E7 (residues 44-93); assay: HPV1a E7 fragment binders on microarrays, primary screen, biochemical, small-molecule microarray, residues 44-93, 635 nm fluorescence (AID 1108); conditions: small-molecule microarray binding, fluorescence 635 nm; higher = more signal;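 also: E7 fragment applied at 1 µg/mL in TBST for 1 h at 4 C; score combines spot fluorescence with its signal to noise ratio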
[12] = modulators of HCV replicon luciferase signal, primary screen, HCV replication inhibitor project, Huh7 cells, luciferase reporter (AID 1109); conditions: 48 h, higher = more signal;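 also: huh7 hepatoma cells harbouring a luciferase neomycin HCV replicon reporter; luciferase luminescence as measure of HCV replicon replication; test concentration not given here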
[13] = target: Left-right determination factor 2 (Homo sapiens) (UniProt O00292); assay: LEFTY2 binders on small-molecule microarrays, primary screen, biochemical, small-molecule microarray, 635 nm fluorescence scan (AID 1110); conditions: LEFTY2 binding, higher = more signal
Left-right determination factor 2 (Homo sapiens), sequence (O00292 whole entry, looked up): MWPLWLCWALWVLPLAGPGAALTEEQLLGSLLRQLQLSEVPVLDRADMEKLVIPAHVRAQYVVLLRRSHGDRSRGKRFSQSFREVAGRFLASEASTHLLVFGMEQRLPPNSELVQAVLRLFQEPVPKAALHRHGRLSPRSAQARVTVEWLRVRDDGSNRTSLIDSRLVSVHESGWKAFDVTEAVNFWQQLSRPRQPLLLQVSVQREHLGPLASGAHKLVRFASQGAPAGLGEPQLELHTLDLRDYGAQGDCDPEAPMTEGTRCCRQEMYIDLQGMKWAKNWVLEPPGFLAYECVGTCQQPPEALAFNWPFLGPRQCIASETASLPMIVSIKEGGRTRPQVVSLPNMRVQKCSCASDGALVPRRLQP

[14] = target: Calmodulin-1 (Homo sapiens) (UniProt P0DP23); assay: CALM1 binders on microarrays, EGTA buffer, profiling panel, biochemical, small-molecule microarray, Cy5-labelled CALM1 (AID 1111); conditions: Cy5-CALM1 binding fluorescence, higher = more signal;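 also: labelled calmodulin applied in Tris saline Tween buffer holding calcium plus EGTA and DTT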
[15] = target: Calmodulin-1 (Homo sapiens) (UniProt P0DP23); assay: calcium-bound CALM1 binders on microarrays, profiling panel, artefact control for SMM control-protein annotation, biochemical, small-molecule microarray, Cy5-labelled CALM1, plus calcium (AID 1112); conditions: Cy5-CALM1 binding fluorescence, higher = more signal;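 also: score merges spot fluorescence with signal to noise from triplicate slides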
[16] = small-molecule microarray binders of probe aWnt5a, primary screen, biochemical, biotinylated probe, 635/667 nm fluorescence (AID 1113); conditions: higher = more signal;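 also: score merges 667 nm fluorescence intensity with signal-to-noise per printed feature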
[17] = small-molecule microarray binders of probe aShh, primary screen, biochemical, biotinylated probe, 635/667 nm fluorescence (AID 1114); conditions: higher = more signal;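 also: probe is biotin-labelled aShh protein from a stem cell growth factor screen; measures binding of labelled protein to compounds printed on the slide; score merges feature fluorescence at 667 nm with signal-to-noise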
[18] = small-molecule microarray binders of probe aNog, primary screen, biochemical, biotinylated probe, 635/667 nm fluorescence (AID 1115); conditions: higher = more signal;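 also: probe is biotinylated aNog protein used at 0.15 µg/mL for 1 h at 4 C; z-score combines 667 nm fluorescence of each spot with its signal to noise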
[19] = target: Torsin-1A-interacting protein 1 (Homo sapiens) (UniProt Q5JTV8); assay: LAP1 binders from COS7 cell lysate, primary screen, small-molecule microarray, 635/667 nm fluorescence (AID 1116); conditions: COS7-hLAP1 lysate binding, 635 nm fluorescence, higher = more signal
Torsin-1A-interacting protein 1 (Homo sapiens), sequence (Q5JTV8 whole entry, looked up): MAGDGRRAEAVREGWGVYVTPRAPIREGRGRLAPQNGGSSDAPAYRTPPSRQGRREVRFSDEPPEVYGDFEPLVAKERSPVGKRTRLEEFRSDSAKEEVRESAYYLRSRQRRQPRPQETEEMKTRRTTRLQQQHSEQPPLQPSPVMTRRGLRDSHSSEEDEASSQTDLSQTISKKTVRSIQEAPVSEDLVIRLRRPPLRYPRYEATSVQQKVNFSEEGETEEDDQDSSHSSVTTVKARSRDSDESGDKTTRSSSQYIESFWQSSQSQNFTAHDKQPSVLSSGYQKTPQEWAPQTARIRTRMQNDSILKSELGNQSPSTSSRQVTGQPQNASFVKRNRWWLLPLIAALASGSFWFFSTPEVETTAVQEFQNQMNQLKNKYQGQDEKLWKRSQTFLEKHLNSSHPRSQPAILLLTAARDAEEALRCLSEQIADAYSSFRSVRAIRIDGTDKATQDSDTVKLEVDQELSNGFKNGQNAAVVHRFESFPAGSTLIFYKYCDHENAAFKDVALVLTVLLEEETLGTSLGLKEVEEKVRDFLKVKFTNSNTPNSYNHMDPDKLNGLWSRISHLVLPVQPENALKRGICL

[20] = target: Alpha-bungarotoxin (Bungarus multicinctus) (UniProt P60615); assay: alpha-bungarotoxin binders on microarray, profiling panel, artefact control for SMM control protein annotation, biochemical, small-molecule microarray, Alexa647 label, 635/667 nm fluorescence (AID 1117); conditions: alpha-BTX-A647 binding fluorescence, higher = more signal
Alpha-bungarotoxin (Bungarus multicinctus), sequence (P60615 whole entry, looked up): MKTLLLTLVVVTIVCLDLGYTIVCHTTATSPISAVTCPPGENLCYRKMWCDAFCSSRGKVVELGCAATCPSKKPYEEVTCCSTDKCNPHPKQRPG

Compound	composite z-score [1]	composite z-score [2]	composite z-score [3]	z-score [4]	composite z-score [5]	composite z-score [6]	composite z-score [7]	composite z-score [8]	composite z-score [9]	composite z-score [10]	composite z-score [11]	z-score [12]	composite z-score [13]	composite z-score [14]	composite z-score [15]	composite z-score [16]	composite z-score [17]	composite z-score [18]	composite z-score [19]	composite z-score [20]
COc1ccc([C@H]2OC[C@@H]3C[C@@H](Cc4ccccc4)C(=O)N32)cc1	0.143	-0.191	-0.435	0.247 (inactive)	1.3	0.228	0.424	0.821	0.326	-0.0187	-0.235	-0.859	0.311	-0.05	-0.317	-0.0203	-0.0146	-0.0273	0.53	-0.429
C=C(CCCC)C(=O)CC[C@@H](OC(=O)c1ccccc1-c1ccccc1C(=O)O)c1ccc(OCCO)cc1	1.19	-0.0379	0.0075	0.962 (inactive)	0.969	0.585	-0.181	0.668	0.55	1.42	-0.65	-2.71	0.744	-0.487	-0.559	-0.096	0.0278	0.094	0.881	1.05
CCc1cccc(NC(=O)O[C@H]2[C@H](OC(=O)Nc3ccccc3-c3ccccc3)[C@@H](OC(=O)Nc3ccccc3-c3ccccc3)[C@@H](OC)O[C@@H]2CO)c1	1.29	0.481	0.648	-2.55 (inactive)	1.13	0.954	0.0707	1.38	-0.0897	0.465	1.52	-3.79	0.3	1.71	-0.0011	0.0839	0.432	0.572	1.47	1.53
[N-]=[N+]=NCc1ccccc1[C@@H]1OC(c2ccc(OCCCO)cc2)=N[C@]1(Cc1ccccc1)C(=O)NCC(O)CO (stereo not given in full)	0.62	0.914	0.956	0.371 (inactive)	0.899	0.0871	-0.519	-1.19	-0.889	0.68	-0.0042	-1.16	-0.559	0.168	0.305	0.262	0.559	1.99	1.95	2.68
C=CC1(C(=O)OC)CC=C(C(=O)OC)CC1 (stereo not given)	0.0006	-0.259	-0.425	-1.38 (inactive)	0.916	1.15	0.478	0.791	0.908	-0.115	1.1	-0.928	1.24	0.887	0.234	-0.141	1.1	-0.0689	1.1	0.605
C[C@@]1([C@@H](NC(=O)c2ccc(-c3ccccc3)cc2)c2ccc(Cl)cc2)C[C@H]1C1CCCCC1	0.78	1.13	1.07	-1.82 (inactive)	0.575	0.787	0.0292	0.313	-0.131	0.387	1.34	-1.18	0.279	1.42	1.2	0.0879	0.603	1.03	0.667	1.17
C=CCN1C(=O)[C@]2(O[C@H](CCn3cc([C@H](O)c4ccccc4)nn3)[C@@H]([Si](C)(C)c3ccc(OC)cc3)[C@@H]2C)c2ccccc21	0.474	-0.291	0.414	3.39 (inactive)	-0.364	-0.781	-1.25	-0.581	-0.651	0.162	-1.22	-2.71	-0.901	-0.525	0.227	-0.124	-0.0146	-0.223	-0.252	-1.56
COC(=O)C(CC#Cc1ccc2c(c1)[C@]1(C(=O)N2)[C@H](c2ccc(OCCO)cc2)N2[C@H](c3ccccc3)[C@H](c3ccccc3)OC(=O)[C@H]2[C@@H]1C(=O)Nc1nc2ccccc2s1)C(=O)OC	0.842	-0.348	0.0051	-0.0218 (inactive)	1.03	1.28	0.313	1.09	0.42	0.0864	1.4	-1.65	0.582	1.55	0.489	-0.0195	-0.0119	-0.267	1.03	1.11
